# CHT inh: inhibitors of human choline transporter CHT; CHT-expressing cells, membrane potential dye, choline response; stronger effect = lower value; hit rate 0.86% among 310,000; AID 488975; B-score at 10 µM; Q9GZV3;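 active = B-score over 3 SD under the library average, and starting fluorescence ratio not unusually high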;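 note: choline stimulus applied at its EC90 after an EC20 pre-addition; B-score computed on integrated fluorescence ratio after choline addition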
# CHT PAM: human CHT allosteric activation | CHT-expressing cells, membrane potential dye, choline EC20; stronger effect = higher value; LV-AA mutant CHT in HEK293 cells | B-score at 10 µM | Q9GZV3 | AID 488977 | hit rate 0.49% among 310,000;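 active = initial fluorescence not abnormally high and integrated response B-score, plate-corrected, over 3 SD above library mean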
# TMEM16A inh: blocks the mouse calcium-activated chloride channel TMEM16A. Q8BHY3. HEK293 TMEM16A/YFP iodide influx fluorescence, ionomycin. normalized B-score (activity score, 25-100; higher = stronger inhibition) at 10 µM. hit rate 1.2% among 310,000. AID 588511;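 active = ratio plate-corrected score three or more library SD toward inhibition, starting fluorescence score within five deviations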;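 note: score derived from kinetic fluorescence span divided by baseline fluorescence per well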
# Target sequence (Q8BHY3 whole entry, looked up): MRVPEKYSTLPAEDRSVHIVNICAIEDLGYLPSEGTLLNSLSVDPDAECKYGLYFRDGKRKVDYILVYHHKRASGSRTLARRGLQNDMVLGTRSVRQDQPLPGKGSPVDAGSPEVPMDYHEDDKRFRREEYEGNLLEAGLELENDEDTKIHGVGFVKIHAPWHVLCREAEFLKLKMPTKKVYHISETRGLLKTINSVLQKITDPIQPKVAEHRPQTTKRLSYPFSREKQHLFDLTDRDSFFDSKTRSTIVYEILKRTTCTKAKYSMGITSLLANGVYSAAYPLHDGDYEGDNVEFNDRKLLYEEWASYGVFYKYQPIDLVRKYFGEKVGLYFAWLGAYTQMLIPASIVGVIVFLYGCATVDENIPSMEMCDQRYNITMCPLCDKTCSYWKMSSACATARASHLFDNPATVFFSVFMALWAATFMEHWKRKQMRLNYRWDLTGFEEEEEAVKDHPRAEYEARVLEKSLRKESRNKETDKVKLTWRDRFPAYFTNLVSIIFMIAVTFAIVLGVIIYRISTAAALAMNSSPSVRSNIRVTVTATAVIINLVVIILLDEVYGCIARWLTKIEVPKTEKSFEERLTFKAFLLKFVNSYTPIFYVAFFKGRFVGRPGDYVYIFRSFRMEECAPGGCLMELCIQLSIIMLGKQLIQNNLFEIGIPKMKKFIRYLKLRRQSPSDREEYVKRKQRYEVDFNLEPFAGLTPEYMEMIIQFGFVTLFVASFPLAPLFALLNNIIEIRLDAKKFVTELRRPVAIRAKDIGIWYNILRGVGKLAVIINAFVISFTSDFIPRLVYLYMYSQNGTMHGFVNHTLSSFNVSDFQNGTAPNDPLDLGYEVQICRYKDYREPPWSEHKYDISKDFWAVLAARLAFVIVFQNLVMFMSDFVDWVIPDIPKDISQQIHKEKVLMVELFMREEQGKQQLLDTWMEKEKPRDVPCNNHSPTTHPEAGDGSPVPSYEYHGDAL
# IDE act: boosts human insulin-degrading enzyme activity in HEK cells | hit rate 0.073% among 340,000 | activation, % at 5.96 µM | FAbeta-B cleavage, fluorescence polarization; 0% vehicle, 100% cell-free pure enzyme wells | P14735;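 active = activation above the mean of all tested compounds plus 3 SD, set per screening campaign, cut at about 17% in these data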
# IDE cell inh: cellular human IDE inhibition; hit rate 0.41% among 320,000; inhibition, % at 5.59 µM; P14735; HEK cells, FAbetaB cleavage, fluorescence polarization;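 active = percent inhibition above the average of all tested compounds plus 3 SD, set per screening campaign, cut at about 16% in these data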;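 note: IDE supplied by intact live HEK cells; FP after avidin binding of uncleaved biotin substrate so inhibition keeps polarization high; 0% = DMSO wells and 100% = 60 µM reference IDE inhibitor Ii1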
# TMEM16A act: mouse TMEM16A channel activation, primary screen. HEK293 TMEM16A/YFP-H148Q/I152L, iodide quench fluorescence; stronger effect = lower value. B-score at 10 µM. hit rate 0.3% among 340,000. AID 623877;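 active = fluorescence-ratio B-score plate-corrected deviation score at least 3 library SD below zero, with starting fluorescence score within 5 deviations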;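 note: channel opened by trigger with iodide after compound preincubation; score built on the fluorescence ratio of max minus min over baseline; more negative score means more quench and so TMEM16A activation or potentiation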
# TMEM16A reconf: reconfirmed blocker of mouse TMEM16A calcium-activated chloride channel; inhibition, % at 10 µM; shares compounds with TMEM16A inh; hit rate 39% among 2,300; HEK293 TMEM16A/YFP-H148Q, iodide quench fluorescence; ionomycin added to raise cell calcium;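 active = mean duplicate percent inhibition, scaled so buffer wells are 0 and the reference blocker 100, over three buffer SD above buffer mean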
# HEK293 Ca mobil: counter-screen for TMEM16A inhibitors: effect on calcium mobilization; shares compounds with TMEM16A inh; TMEM16A/YFP HEK293, Fluo4 calcium mobilization; calcium response (% of ionomycin), % at 10 µM; hit rate 2% among 2,300; AID 652231;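 active = duplicate-averaged calcium signal over 20% of the ionomycin maximum, relative to buffer baseline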;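 note: each well's signal is peak minus trough fluorescence divided by its pre-addition baseline; 0% = buffer wells and 100% = ionomycin wells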
# Parental YFP cnt: counter-screen for TMEM16A inhibitors: effect in parental YFP-HEK293 cells. shares compounds with TMEM16A inh. iodide YFP quench, ionomycin. YFP ratio F(max-min)/F0 at 10 µM. 2,300 tested, under 10 active;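 active = yellow fluorescent protein signal ratio exceeding the buffer control mean by over 5 SD of those controls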;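 note: ratio is mean of duplicate wells from kinetic YFP trace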
# ClC-1 rat inh: blocks the rat ClC-1 voltage-dependent chloride channel; shares compounds with TMEM16A inh; CHO ClC-1-YFP, iodide influx fluorescence quench; iodide control reads 0, buffer control 100; ratio percent, % at 10 µM; 2,300 tested, under 10 active; AID 652236;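 active = duplicate-mean ratio percent above the mean of iodide-only control wells, which defines zero, plus 5 of their SD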;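 note: higher percent means stronger block of ClC-1 iodide influx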
# An asterisk follows results filed as active; i = inactive; / = no result shown; ! = repeats disagree. This is a sample that favours compounds with a hit; in the whole collection about 2.7% have one here.
SMILES,CHT inh,CHT PAM,TMEM16A inh,IDE act,IDE cell inh,TMEM16A act,TMEM16A reconf,HEK293 Ca mobil,Parental YFP cnt,ClC-1 rat inh
CCOc1ccc(OCc2ccc(C(=O)N3N=C(C(F)F)CC3(O)C(F)F)o2)cc1 (centres undefined),i,i,25*,5,-2,i,i,i,-1.1,-14
COc1ccc(N(C)C(=O)c2cc3c(s2)-c2ccc(Cl)cc2S(=O)(=O)C3)c(OC)c1,i,i,25*,8,1,i,26%*,i,-0.81,-8
COc1ccc(C(=O)NCC(=O)NCC(=O)OCc2ccc(Br)cc2)cc1,i,i,i,-11,7,i,/,/,/,/
FC(F)(F)c1cccc(N2Cc3ccccc3C2)c1,i,i,i,4,2,i,/,/,/,/
Cc1c(C(=O)Nc2nonc2-c2ccc(F)cc2)oc2ccc(F)cc12,i,i,25*,5,-2,i,40%*,i,-0.88,-16
COc1ccc(S(=O)(=O)Cc2ccc(C(=O)NCc3ccccc3OC)o2)cc1,i,i,i,8,1,i,/,/,/,/
CCCC(=O)Nc1sc2c(c1C#N)CCCC2,i,i,i,4,1,i,/,/,/,/
Cc1cc(OCC(=O)Nc2ccncc2)c(C)cc1Br,i,i,25*,2,-1,i,34%*,i,-0.88,0
COc1ccc(N2C(=NC(=O)C3CC3)SC3CS(=O)(=O)CC32)cc1Cl (centres undefined),i,i,i,4,1,i,/,/,/,/
CC(=O)OC1CC(C)N(C(=O)c2ccccc2)c2ccc(C)cc21 (centres undefined),i,i,100*,2,-6,i,i,i,-1.1,-5
O=c1c2ccccc2c(C=Nc2cccc(O)c2)c(O)n1-c1ccc2c(c1)OCO2,i,i,25*,-2,-1,i,i,i,-1.3,3
COC(=O)c1scc(C#N)c1N/N=C(\C#N)S(=O)(=O)c1ccc(Cl)cc1,i,i,25*,/,5,i,i,i,-1,-24
Cc1ccc(C)c(CSc2nnc([C@@H](N)C(C)C)o2)c1,i,i,100*,1,2,i,i,i,-1.1,-2
C=CCN(C(=O)c1cccc(S(=O)(=O)N2CCN(C)CC2)c1)c1nc(-c2ccccc2)cs1,i,i,100*,-12,6,i,20%*,i,-1,-7
CCN(c1cccc(C(F)(F)F)c1)S(=O)(=O)c1ccc2c(c1)CCN2C(C)=O,i,i,25*,0,1,/,18%*,i,-0.86,-6
CCSc1nnc(NC(=O)NC(CC)(C(F)(F)F)C(F)(F)F)s1,i,i,100*,4,9,i,16%*,i,-1,-18
CCOC(=O)/C(C(=Nc1ccccc1)Nc1ccccc1)=C(\C)O,i,i,i,3,-2,i,/,/,/,/
Cc1ccccc1OCC(=O)N1N=C(C(F)(F)F)CC1(O)C(C)(C)C (centres undefined),i,i,25*,2,1,i,i,i,-1.1,-4
O=C(CCCN1C(=O)c2ccccc2C1=O)N1CCc2ccccc2C1,i,i,25*,2,-2,i,i,i,-1.1,-4
C/C(N)=C(/C#N)C(=O)COC(=O)C1CCC(C(C)(C)C)CC1 (centres undefined),i,i,25*,0,3,i,28%*,i,-1,-41
CCC(CO)(CO)N(CC(=O)Nc1ccc(OC)cc1)CC(=O)Nc1ccc(OC)cc1,i,i,i,1,7,/,/,/,/,/
CC(C)(C)[C@@H]1COC(=O)[C@H](Cc2ccc(F)cc2)C/C=C\C[C@@H](CC(=O)NCCO)C(=O)N1,/,/,/,3,3,i,/,/,/,/
COc1ccc(N=c2sc3ccccc3n2C)cc1,i,i,i,-1,-2,i,/,/,/,/
Cc1ccc(NC2CCCN(C(=O)C3CCCCC3)C2)cc1C (centres undefined),i,i,i,1,-5,i,/,/,/,/
O=C(COc1ccc(Nc2ccccc2)cc1)Nc1ccncc1,i,i,100*,1,10,i,18%*,i,-0.93,-15
SMILES,CHT inh,CHT PAM,TMEM16A inh,IDE act,IDE cell inh,TMEM16A act,TMEM16A reconf,HEK293 Ca mobil,Parental YFP cnt,ClC-1 rat inh
COc1ccccc1CNC(=O)COC(=O)c1ccc2c(=O)n3c(nc2c1)CCCCC3,/,/,/,0,1,i,/,/,/,/
CCCCSc1nnc(-c2ccccc2)c2ccccc12,i,i,100*,-2,-3,i,i,i,-1.1,-8
CCN(CC)S(=O)(=O)c1ccc(Oc2ccc(S(=O)(=O)N(CC)CC)cc2)cc1,i,i,100*,7,-5,i,i,i,-1.1,-22
CCc1nn(C(C)C(=O)NCCN2CCN(c3cccc(C)c3C)CC2)c(=O)c2cc3occc3n12 (centres undefined),i,i,i,-9,1,i,i,i,-1,2
CC(C)c1ccccc1N=C1SCCCN1C(=O)c1cccc(N2C(=O)CCC2=O)c1,i,i,i,5,-1,i,/,/,/,/
O=C(NC1CCN(c2ncccn2)CC1)c1c(F)cccc1F,i,i,i,3,-1,i,/,/,/,/
COc1cccc(CN(CC(=O)NC2CCCC2)C(=O)c2csnn2)c1,i,i,i,6,0,i,/,/,/,/
CCOC(=O)c1ccccc1NC(=S)N1CCN(C(=O)c2ccco2)CC1,i,i,i,3,-1,i,/,/,/,/
Nc1nc(SCC(=O)N2CCc3ccccc3C2)[nH]c(=O)c1-c1ccccc1,i,i,i,-1,3,i,i,i,-1,-15
COc1ccccc1N1CCN(C(=O)c2sc3nc(-c4ccc(F)cc4)cn3c2C)CC1,i,i,25*,-4,0,i,i,i,-0.92,-7

# Screening results deposited in PubChem by several laboratories.
